Results filed as inconclusive are left out. Entries that show only a call come without a potency. Active and inactive are the calls of the source. Calls follow the shape of the dose curve; as a rule, active = well fitted inhibition curve with a large enough effect; inconclusive = small, poorly fitted or top-dose-only effect; inactive = flat fitted curve, though single readings scatter.
Assay: CHOP2 Reporter Counterscreen Assay for Inhibitors of Ubiquitin-specific Protease USP2a;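 also: activated enterokinase alone at 50 pM in a cell-free format rather than USP2a or CHOP2; nearly all actives have a fitted effect of over 55% in size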
Settings: purified enterokinase, fluorogenic substrate, 485/531 nm; series mostly up to 38.3 µM
How it was run: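 Fluorescence (485/531 nm) read 10 min after adding 25nM reporter substrate to 50 pM activated EK preincubated 30 min RT with compound; Tris pH 8.0/CaCl2/CHAPS buffer. Data normalized to buffer-alone inhibition; concentration-response curves fitted.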
Potency is read from the fitted curve at half-maximal effect.

Row | Structure (SMILES) | Potency
1 | COc1ccc(-n2c(=S)[nH]c3cc(C(=O)NCc4ccc(F)cc4)ccc3c2=O)c(OC)c1 | inactive
2 | NC(=O)c1ncc(C(F)(F)F)cc1Oc1cccc(F)c1 | inactive
3 | COc1ccc(C(=O)Nc2ccc(N3CCCC3)cc2)cc1OC | inactive
4 | CCOc1ccc(NC(=O)c2ccc(NC(=O)COC(=O)c3ccc(NC(=O)CC#N)cc3)cc2)cc1 | 2.82 µM (active)
5 | Cn1ccc(=Nc2ccc(NC(=O)c3ccc(N=c4ccn(C)c5ccc([N+](=O)[O-])cc45)cc3)cc2)cc1 | inactive
6 | COc1ccc(Cc2nnc(NC(=O)Cc3cccs3)s2)cc1 | 1.78 µM (active)
7 | C=CC[C@H](CC(=O)N[C@H](CO)Cc1ccccc1)C(=O)N[C@@H](COC(=O)[C@@H](CC=C)CC(=O)OC(C)(C)C)Cc1c[nH]c2ccccc12 | inactive
8 | O=C(Nc1ncccc1Cl)c1cccc(F)c1 | inactive
9 | O=C(COC(=O)c1ccc(F)c(S(=O)(=O)N2CCOCC2)c1)c1ccccc1 | inactive
10 | Cc1cc(NC(=O)COC(=O)CCCOc2ccc(Cl)cc2C)no1 | inactive
11 | C=CC#CC[N+]1(CC#Cc2ccccc2)CCOCC1 | 2.24 µM (active)
12 | CC1CCN(CC(O)COc2cccc(F)c2)CC1 (stereo not given) | inactive
13 | Cc1ccc(O)c(CC(C)C)n1 | inactive
14 | O=C1CC(Nc2ccc(N3CCOCC3)cc2)C(=O)N1c1cccc(C(F)(F)F)c1 (stereo not given) | inactive
15 | COc1ccc(Cl)cc1S(=O)(=O)Nc1cccc(C(=O)O)c1 | inactive
16 | CC(C)CCn1c(CN2CCN(C(=O)c3ccco3)CC2)nc2c1c(=O)n(C)c(=O)n2C | inactive
17 | Cc1cc(N2CCOCC2)nc(SCC(=O)c2ccc(Cl)cc2)n1 | inactive
18 | O=C(CN1C(=O)/C(=C2\SC(=S)N(CCS(=O)(=O)O)C2=O)c2ccccc21)Nc1cccc(Br)c1 | 12.6 µM (active)
19 | COCCN1Cc2cccc(C(=O)N3CCN(c4cc(C)ccc4C)CC3)c2C1=O | inactive
20 | N#Cc1c(SCC(=O)Nc2nc3ccccc3s2)sc2c(O)cc(=O)[nH]c12 | 10 µM (active)

Row | Structure (SMILES) | Potency
21 | CCN(CC)CCNc1nc(-c2ccccc2)c2c(c1C#N)CC(C)(C)OC2 | inactive
22 | COc1ccc(NC(=O)CSc2nnc(-c3ccccc3Cl)n2Cc2ccco2)c(OC)c1 | inactive
23 | CC1Cc2ccccc2N1C(=O)Cn1c(=O)oc2cc(S(=O)(=O)NC3CCCC3)ccc21 (stereo not given) | inactive
24 | Nc1ccc2nc(-c3ccc(N)c(Cl)c3)[nH]c2c1 | inactive
25 | CC(/C=N/NC(=O)c1cc(-c2cccs2)[nH]n1)=C\c1ccccc1 | inactive
26 | C/C(CC(=O)N1CCCC1)=N\NC(=O)c1cc2ccccc2cc1O | inactive
27 | CCCCCCCCCCCCCCCCn1cc[n+](C)c1 | 10 µM (active)
28 | CCOc1ccc(C(=O)c2ccc(OCC)c(N)c2)cc1N | inactive
29 | O=C1c2ccccc2C(=O)N1CCCCn1c(=O)oc2ccccc21 | inactive
30 | COc1cc(/C=C(/C(=O)c2cccs2)c2nc3ccccc3[nH]2)ccc1O | inactive
31 | N=C1C(c2nc3ccccc3c(=O)[nH]2)=C(O)CN1CCc1ccccc1 | inactive
32 | CCCc1cc(=O)oc2cc(C)c(CN3CCCC3)c(O)c12 | inactive
33 | Cc1nn(CC(=O)Nc2cccc(S(N)(=O)=O)c2)c(C)c1[N+](=O)[O-] | inactive
34 | Oc1ccccc1/C=N/Nc1ncc(Br)cn1 | inactive
35 | O=[N+]([O-])c1c(NCCO)cc(N2CCN(Cc3ccc4c(c3)OCO4)CC2)c2nonc12 | inactive
36 | COCCCNCCCOc1ccc(C)cc1Br | inactive
37 | O=C(O)C1CCN1C1CCCCC1 (stereo not given) | inactive
38 | Cc1ccc(NC(=O)CS(=O)CC(=O)Nc2ccc(N3CCOCC3)cc2)cc1Cl (stereo not given) | inactive
39 | CCOC(=O)COc1ccccc1/C=N/O | inactive
40 | CCN(C[C@H]1N[C@@](CC)(C(=O)OC)[C@H]2C(=O)N(Cc3ccccc3)C(=O)[C@@H]12)C(=O)Nc1ccc(C)cc1 | inactive

Reference: PubChem BioAssay AID493169 (National Center for Advancing Translational Sciences (NCATS), 2011)
